Drawing on PubChem BioAssay (EPA / NIEHS), this text covers outcome for 40 compounds.

Results filed as inconclusive are left out. The source made the active and inactive calls. The calls were made as follows: active = hit-call score of the fitted dose curve at least 0.9, where 1 is the maximum; inconclusive = response in the unintended direction; inactive = score below 0.9.

This assay can be described thus: ATG_Hpa5_TRANS: Attagene TRANS-FACTORIAL HepG2 Assay for human GAL4-Hpa5 Hepatocyte Transcription Factor Basal Promoter (AID 2282975).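 Also: hits are increases in reporter mRNA over DMSO baseline.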 To be noted: HepG2 Attagene GAL4-Hpa5 transcription reporter. As for the experimental part: ATG_TRANS is a cell-based, multiplexed-readout assay that uses HepG2, a human liver cell line, with measurements taken at 24 hours after chemical dosing in a 24-well plate.ATG_Hpa5_TRANS is one of 30 assay component(s) measured or calculated from the ATG_TRANS assay. It is designed to make measurements of mRNA induction, a form of inducible reporter, as detected with fluorescence intensity signals by Reverse transcription polymerase chain reaction (RT-PCR) and Capillary electrophoresis technology.Data from the assay component ATG_Hpa5_TRANS was analyzed into 1 assay endpoint. This assay endpoint, ATG_Hpa5_TRANS, was analyzed in the positive analysis fitting direction relative to DMSO as the negative control and baseline of activity. Using a type of inducible reporter, measures of mRNA for gain-of-signal activity can be used to understand the background control at the transcription factor-level as they relate to the gene . Furthermore, this assay endpoint can be referred to as a secondary readout, because this assay has produced multiple assay endpoints where this one serves a background control function. To generalize the intended target to other relatable targets, this assay endpoint is annotated to the background measurement intended target family, where the subfamily is internal marker.
Human liver HepG2 cells are transiently transfected with multiple reporter transcription units (MRTUs) in 6-well plates using FuGene 6 reagent (Roche; 3 ml FuGene/1 mg DNA). The MRTU constructs are regulated by a cis-regulating element (promoter). […] A major difference between the CIS and TRANS system is that in CIS activities of endogenous TFs are measured, whereas the TRANS assay evaluates changes in activities of exogenous, chimeric NR-Gal4 proteins. […] At the end of 24 hour incubation, total RNA was isolated using TriZol reagent (Invitrogen). The isolated RNA is then reverse-transcribed using oligo(dT) primer and Mo-MLV reverse transcriptase (Invitrogen) with DNAse I (Ambion) treatment for 30 min. The one-tenth of the produced cDNA was amplified by PCR using Taq DNA polymerase (Invitrogen) and two reporter sequence-specific primers. The PCR products were fluorescently labeled by primer extension with 6-arboxyfluorescein (6-FAM) 5'-labeled reporter sequence-specific primer (2 min at 95 C, 20 s at 68 C and 10 min at 72 C) and these products were digested with 5U of HpaI (New England Biolabs) for 2h at 37 C. The fragments were purified using Qiaquick PCR columns (Qiagen), analyzed on an ABI 3130xL genetic analyzer (Applied Biosystems) with peak positions identified by using a set of X-rhodamine (ROX)-labeled MapMarker1000 molecular weight standards (BioVentures). The raw capillary electrophoresis data was processed using Attagraph software (Attagene).
Take `Nc1cnn(-c2ccccc2)c(=O)c1Cl`: the call was inactive. For `C=C(C)CN(CC)c1c([N+](=O)[O-])cc(C(F)(F)F)cc1[N+](=O)[O-]`, the compound was classed as inactive. In the case of `CC1(C)C(C=C(Cl)Cl)C1C(=O)OC(C#N)c1cccc(Oc2ccccc2)c1` (stereo not given) it was “inactive”; in that of `CCOc1nc(F)cc2nc(S(=O)(=O)Nc3c(Cl)cccc3Cl)nn12`, “inactive”. In the case of `CN=C=S` it was “inactive”; in that of `CNC(=O)N(C)c1nnc(C(C)(C)C)s1`, “inactive”; in that of `CCOP(=O)(OCC)Oc1nc(Cl)c(Cl)cc1Cl`, “inactive”.

With `CCN(CC)C(=O)C(C)Oc1cccc2ccccc12` (stereo not given), the result was inactive. In the case of `COC(=O)c1c(C(F)F)nc(C(F)(F)F)c(C2=NCCS2)c1CC(C)C` it was “inactive”; in that of `N#Cc1c(Cl)cccc1Cl`, “inactive”; in that of `O=C1C2CC=CCC2C(=O)N1SC(Cl)(Cl)Cl` (stereo not given), “inactive”. For the compound `COc1cc(Cl)c(OC)cc1Cl`, the result was inactive. Consider `CC(C)Oc1cccc(NC(=O)c2ccccc2C(F)(F)F)c1`, for which the compound was classed as inactive.

For the compound `CC(C)(C)C(=O)C(Oc1ccc(Cl)cc1)n1cncn1` (stereo not given), the compound was called inactive. In the case of `CC(C)C1(C)N=C(c2ncccc2C(=O)O)NC1=O` (stereo not given) it was “inactive”; in that of `COP(=O)(OC)O/C(C)=C/C(=O)N(C)C`, “inactive”. Consider `Cc1cc(C)nc(Nc2ccccc2)n1`, for which the outcome was inactive. In the case of `CC(C)N1C(=O)c2ccccc2NS1(=O)=O` it was “inactive”. In the case of `CSC(=O)c1c(C(F)F)nc(C(F)(F)F)c(C(=O)SC)c1CC(C)C` it was “inactive”. In the case of `CCCN(CC)CC1COC2(CCC(C(C)(C)C)CC2)O1` (stereo not given) it was “inactive”; in that of `CC(C)Nc1nc(Cl)nc(NC(C)C)n1`, “inactive”. Regarding `CC(C)=CC1C(C(=O)OCc2coc(Cc3ccccc3)c2)C1(C)C` (stereo not given), the result was inactive.

As to `CC1(C)C(C(=O)OC(C#N)c2cccc(Oc3ccccc3)c2)C1(C)C` (stereo not given), the compound was called inactive. In the case of `CCOP(=S)(OCC)Oc1nc(Cl)n(C(C)C)n1` it was “inactive”; in that of `COP(=S)(OC)SCn1nnc2ccccc2c1=O`, “inactive”; in that of `CC(C)NC(=O)N1CC(=O)N(c2cc(Cl)cc(Cl)c2)C1=O`, “inactive”. In the case of `CC1(C)CON(Cc2ccccc2Cl)C1=O` it was “inactive”. Consider `N#Cc1c[nH]cc1-c1cccc2c1OC(F)(F)O2`, for which the compound was called inactive. Take `COC(=O)NC(=S)Nc1ccccc1NC(=S)NC(=O)OC`: the call was inactive.

`CS(=O)(=O)c1ccc(C(=O)C2C(=O)CCCC2=O)c([N+](=O)[O-])c1`: the compound was called inactive.

With `COCc1cnc(C2=NC(C)(C(C)C)C(=O)N2)c(C(=O)O)c1` (stereo not given), the compound was called inactive. In the case of `N#CN=C1SCCN1Cc1ccc(Cl)nc1` it was “inactive”. Regarding `Cc1nc(N(C)C)nc(OC(=O)N(C)C)c1C`, the result was inactive. In the case of `CCN(CC)c1nc(C)cc(OP(=S)(OC)OC)n1` it was “inactive”; in that of `CCSC(=O)N1CCCCCC1`, “inactive”. In the case of `Cc1c(COC(=O)[C@@H]2[C@H](/C=C(\Cl)C(F)(F)F)C2(C)C)cccc1-c1ccccc1` it was “inactive”.

Take `CCCC(=NOCC)C1=C(O)CC(CC(C)SCC)CC1=O` (stereo not given): the compound was called inactive. Turning to `O=c1n(Cl)c(=O)n(Cl)c(=O)n1Cl`, the compound was called inactive. In the case of `Clc1cccc(C(Cl)(Cl)Cl)n1` it was “inactive”; in that of `CCOC(=O)C(C)OC(=O)c1cc(Oc2ccc(C(F)(F)F)cc2Cl)ccc1[N+](=O)[O-]` (stereo not given), “inactive”.
